p53null 32C tox = selectivity test: cytotoxicity in p53 null cells, permissive temperature | H1299-neo p53 null cells, ATP luminescence, 24 h, 32C | Potency, µM (top dose mostly 46.1 µM), inactives show top-dose activity change, negative = cytotoxicity, actives largely listed as cytotoxic | 55,000 compounds, 0.62% hits;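 also: 0% = DMSO only and -100% = full killing by 100 µM tamoxifen; nearly all actives have a fitted effect of over 55% in size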
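Luminescent ATP readout gave cell viability of p53-null H1299-neo cells after a 24 h compound exposure at the permissive 32C. Titrations ran up to 46 uM, and AC50s were fitted with the standard Hill equation.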
mTORC1 inh = inhibitors of mTORC1 signaling in Tsc2-/- p53-/- MEF cells; Tsc2-/- p53-/- MEF, phospho-rpS6 immunofluorescence/PI, 24 h; Potency, µM (series often up to 38.3 µM), for inactives: at the highest dose activity change, negative = inhibition, hits mostly inhibitors; 44,000 compounds, 0.78% hits; AID 493208;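 also: plate controls were DMSO for no effect and rapamycin for full effect; nearly all actives have a fitted effect of over 50% in size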
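Compounds act on Tsc2-/-, p53-/- fibroblasts carrying an empty vector for 24 h before fixation and dual staining for phospho-S6 and DNA (propidium iodide). Values are percentages of cells above a rapamycin-defined pS6/PI threshold.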
PMP22 txn = modulates PMP22 transcription in S16 Schwann cells; S16 Pmp22-F2sN Schwann cells, FLuc/NLuc coincidence luminescence, 24 h; Potency, µM (highest dose often 57.5 µM), inactives show top-dose activity change, negative = inhibition, hits mostly inhibitors; 43,000 compounds, 2% hits; AID 1508649; active = clear falling dose curves in both reporters; inconclusive = both reporters move, but less clearly or upward; inactive = either reporter flat; the % is the NLuc reporter signal
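Luminescent read-out of sequential FLuc and NLuc signals from a reporter embedded in the Pmp22 3' UTR of S16 Schwann cells, taken after 24 h compound exposure at 37C; compounds reducing both signals score as inhibitors of expression.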
p53null 39C kill = selectivity test: cytotoxicity in p53 null cells, nonpermissive temperature; H1299 p53-null (neo) cells, 39C, ATPlite viability, 24 h; 55,000 compounds, 0.97% hits; AID 904; Potency, µM (doses to about 46.1 µM), inactives show top-dose activity, negative = cell killing, hits mostly cytotoxic;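 also: 0% = DMSO only and -100% = full killing by 100 µM tamoxifen; nearly all actives have a fitted effect of over 50% in size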
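Concentration-response (up to 46 uM) was run for 24 h at the nonpermissive 39C on H1299-p53A138V or H1299-neo cells. ATP content was measured with ATPlite luminescence. AC50 values were Hill-modeled after normalizing between DMSO and 100 uM tamoxifen killing.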
S16 F2sN tox = S16 Schwann cell cytotoxicity; 43,000 compounds, 0.48% hits; S16 Pmp22-F2sN Schwann cells viability, CellTiter-Glo, 24 h; Potency, µM (doses to about 57.5 µM), inactives show top-dose activity change, negative = cytotoxicity, actives largely listed as cytotoxic; also: nearly all actives have a fitted effect of over 65% in size
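S16 Pmp22-F2sN Schwann cells (500-1,000/well) in phenol-red-free DMEM with 10% FBS received 23 nL compound by pin tool for 24 h at 37 °C. Viability was then read as CellTiter-Glo luminescence after 15 min at room temperature.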
SKOV3 invasion = blocks SKOV3ip1 adhesion and invasion in omental model | SKOV3ip1-GFP adhesion/invasion on 3D omental model, fluorescence | Potency, µM (top dose mostly 45.8 µM), for inactives: at the top dose activity change, negative = inhibition, hits mostly inhibitors | 46,000 compounds, 0.1% hits;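 also: plate controls were DMSO wells for no effect and tomatine positive control wells for full effect; nearly all actives have a fitted effect of over 65% in size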
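A 3D layer of primary human omental fibroblasts, mesothelial cells, fibronectin and collagen I, grown 48 hr, received SKOV3ip1-GFP cells in serum-free medium plus compounds at 0.36-46 umol/L. After 2 hr RT and 16 hr 37 C, fixed adherent GFP cells were counted; normalized to DMSO and tomatine.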
Active calls of the source: *; i = inactive; ? = inconclusive; / = not tested or not shown; [ ] = dose if it differs, or a comment. Shown are actives, neighbours in structure and some others; about 3.1% of the full set was active somewhere. Unless noted, calls follow the shape of the dose curve; as a rule, active = well fitted curve in the direction sought with a large enough effect; inconclusive = small, poorly fitted or top-dose-only effect, or another doubt; inactive = no such curve, though single readings can be large; an effect the other way counts as inactive or inconclusive. Unless noted, % is scaled to controls: 0 for no effect and ±100 for the full control effect; potency is read from the fitted curve at half-maximal effect.

SMILES	p53null 32C tox	mTORC1 inh	PMP22 txn	p53null 39C kill	S16 F2sN tox	SKOV3 invasion
CSc1ccc(CCNc2ncnc3onc(C)c23)cc1	-8%	1%	2.2µM*	-14%	?	4%
CCc1ccc(C(=O)CC2(O)C(=O)N(Cc3ccc(C)cc3)c3ccccc32)cc1 (stereo not given)	1%	12µM*	?	?	-21%	i
COCc1cc(C)nc2sc(C(=O)Nc3ccc(C(C)=O)cc3)c(N)c12	-6%	-9%	?	-10%	0%	3%
CSc1ccc(CCNC(=O)C(C)n2nc(C)c3sc4ccccc4c3c2=O)cc1 (stereo not given)	?	0.52µM*	3%	13µM*	4%	5%
O=C(/C=C/Nc1ccc(F)cc1F)c1cccs1	10µM*	/	/	/	/	/
COc1cccc2cc(-c3nc(C4CCC(C(=O)O)CC4)n4ncnc(N)c34)[nH]c12 (stereo not given)	/	/	/	/	/	-11%
CC=C1NC(=O)[C@H]2CSSCCC=C[C@H](CC(=O)N[C@H](C(C)C)C(=O)N2)OC(=O)[C@H](C(C)C)NC1=O	/	/	/	/	/	-15%
Cc1ccc(-c2nc3nc(C)cc(N4CCN(c5cccc(C)c5)C(C)C4)n3n2)cc1 (stereo not given)	2%	3%	7%	20µM*	2%	92%
O=C(Nc1ccc(Cl)cc1)N1CCC(c2ccccc2)C1 (stereo not given)	4µM*	-5%	-17%	?	-16%	-2%
Cc1ccccc1-n1c(Cn2nc(-c3cccc(O)c3)c3c(N)ncnc32)nc2cccc(C)c2c1=O	/	/	/	/	/	6%
NC(=O)c1c(OCc2c(F)cc(Br)cc2F)nsc1NC(=O)NCCCCN1CCCC1	/	/	/	/	/	5%
COc1cc(CN2CCN(c3cccc(Cl)c3)CC2)cc(OC)c1OC	7%	/	/	-25%	/	/
COc1ccccc1Nc1nn2c(=O)c3ccc(C(=O)NC(C)c4ccccc4)cc3nc2s1 (stereo not given)	10%	-6%	-15%	29%	6%	6%
CCCN(Cc1cccs1)C(=O)Nc1cc(C)cc(C)c1	5%	-1%	5%	10%	-2%	-7%
COc1ccc(F)cc1S(=O)(=O)NCCc1csc(-c2ccc(Cl)cc2)n1	21%	-8%	?	20µM*	-4%	i
Cc1c(Cl)cccc1-c1ccc(C(=O)Nc2ccc3oc(-c4cccnc4)nc3c2)o1	-1%	13µM*	-26%	16%	-1%	?
CCC(C)NC(=O)c1ccc2c(c1)nc1n2CCCCC1 (stereo not given)	?	-12%	?	5µM*	2%	i
O=C1CC(c2nc3ccccc3n2CCC2CCCCC2)CN1c1ccccc1Cl (stereo not given)	?	-1%	1%	16µM*	24%	6%
CCS(=O)(=O)c1ncc(Cl)c(C(=O)NCc2ccc(OC)cc2)n1	?	3.7µM*	6.5µM*	35%	2.8µM*	?
CCC(C)S(=O)(=O)c1oc(-c2cccs2)nc1S(=O)(=O)c1ccccc1 (stereo not given)	25µM*	1.2µM*	1.4µM*	?	2.5µM*	-20%
COC(=O)c1ccccc1NC(=O)C1CCCN(c2nnc(C)c3c(C)n(-c4ccccc4)nc23)C1 (stereo not given)	2%	-6%	-1%	21%	12%	0%
Cc1cc(C)c(S(=O)(=O)NCC(c2cccs2)S(=O)(=O)c2ccccc2)c(C)c1 (stereo not given)	32%	?	?	5%	13µM*	?
Cc1ccc(-c2cc(-c3ccccc3C)[nH]n2)c(O)c1	13µM*	/	/	-96%	/	/
O=C(NCc1cccs1)c1ccc(Cn2c(SCc3ccccc3)nc3cccnc32)cc1	?	-1%	-23%	?	6%	-22%
CC(=O)c1cccc(NC(=O)c2nc3ccccc3n(C)c2=O)c1	2.8µM*	-8%	?	2.5µM*	?	-8%
SMILES	p53null 32C tox	mTORC1 inh	PMP22 txn	p53null 39C kill	S16 F2sN tox	SKOV3 invasion
C=CC[N+]1([C@H]2C[C@H]3[C@@H]4CC[C@H]5C[C@H](O)[C@@H](N6CCOCC6)C[C@]5(C)[C@@H]4CC[C@]3(C)[C@H]2OC(C)=O)CCCC1	/	/	/	/	/	-14%
CCOC(=O)c1c(-c2ccccc2)csc1NC(=O)c1nc(S(=O)(=O)CC)ncc1Cl	13%	?	4.5µM*	?	11µM*	?
CCCCN(CCCNC(=O)c1cc(Nc2cccc(SC)c2)nc2ccccc12)Cc1ccccc1	-19%	16µM*	?	5.6µM*	?	?
Cc1ccccc1Nc1c(-c2ccc(N3CCOCC3)cc2)nc2ncccn12	13µM*	4%	19%	13µM*	-2%	-5%
COC(=O)c1cc(C)nc2c1c(=O)nc(SCc1cc(C)ccc1C)n2C1CC1	3%	0%	?	-5%	-5%	9%
COc1ccc(OC)c(NC(=O)c2nc(S(=O)(=O)Cc3ccc(F)cc3)ncc2Cl)c1	?	2.9µM*	?	25µM*	4.5µM*	6.3µM*
Cc1ccc(C)c(NC(=O)Cn2nnc(C(=O)NCc3ccccc3Cl)c2N)c1	7%	-4%	?	8%	14µM*	?
COc1ccccc1C(=O)N(Cc1nc(-c2cccc(C)c2)no1)C(C)C	1%	-15%	?	-15%	14%	i
Cc1ccc(-n2ncc(C(=O)NCCCN3CCc4ccccc4C3)c2C2CCN(C(=O)OC(C)(C)C)CC2)c(C)c1	8%	9.3µM*	?	?	?	-3%
O=C(NCCc1ccccc1)c1ccc(CSc2nc3cccnc3n2Cc2ccc(F)cc2)cc1	12%	-3%	-35%	-1%	-26%	-9%
Cc1nn2c(=O)cc(COC(=O)c3ccc(NC(=O)c4cccs4)cc3)nc2s1	0%	10%	?	11%	-6%	-4%
CCCNC(=O)c1ccc2c(c1)nc1n2CCCCC1	13µM*	-10%	-7%	10µM*	-3%	i
CCN1CCC(N(Cc2ccc(F)cc2)C(=O)Nc2cccc(C(F)(F)F)c2)CC1	-17%	?	?	-21%	?	?
CCC1CCCCN1CCCNC(=O)c1cc2c(Cl)nc3ccc(C)cc3c2s1 (stereo not given)	-3%	-12%	?	20µM*	?	?
COc1ccccc1-c1cc(C(=O)Nc2cc(Cl)ccc2O)no1	-4%	-29%	/	-12%	/	2%
